Results: PubChem BioAssay (EPA / NIEHS)
Several values for one entry are separate records, joined by “and”; a condition that tells them apart may be missing. Identical values can stand only once. Where a structure was tested more than once in an assay, its records may differ in their call. Activity calls are given as the source filed them. How the source made its calls: active means hit-call score of the fitted dose curve at least 0.9, where 1 is the maximum; inactive means score below 0.9.

Experiments:
Decorin, DCN (gene 1634) = assay: BSK_MyoF_Decorin: BioMAP Diversity Plus: MyoF Assay for Decorin Biomarker Activity (AID 2284265); conditions: primary human lung fibroblasts
Summary of the method: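 Compound is added to lung fibroblast cultures; cells incubate 24 h; decorin is then measured by ELISA; the response is analysed upward against DMSO controls.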

[1] = BSK_MyoF_SRB: Viability Assessment in the BioMAP Diversity Plus: MyoF Assay (AID 2284267); conditions: primary human lung fibroblasts;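 further: total protein by SRB absorbance in parallel cultures as cytotoxicity measure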
Summary of the method: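 Confluent human lung fibroblasts were exposed to test chemicals for 24 h. Parallel wells were then fixed in 10% TCA, stained with 0.1% sulforhodamine B and measured at 560 nm. DMSO served as baseline for curve fitting.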

[2] = read-out: Matrix Metallopeptidase 1 (MMP1), MMP1 (gene 4312); assay: BSK_MyoF_MMP1: BioMAP Diversity Plus: MyoF Assay for Matrix Metallopeptidase 1 (MMP1) Biomarker Activity (AID 2284268); conditions: primary human lung fibroblasts
Summary of the method: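 Lung fibroblast cultures were dosed with test chemicals and, after 24 h, MMP1 levels were measured by ELISA; responses were referenced to DMSO and analysed for increases.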

[3] = read-out: TIMP metallopeptidase inhibitor 1 (TIMP1), TIMP1 (gene 7076); assay: BSK_MyoF_TIMP1: BioMAP Diversity Plus: MyoF Assay for TIMP metallopeptidase inhibitor 1 (TIMP1) Biomarker Activity (AID 2284269); conditions: primary human lung fibroblasts
Summary of the method: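 Primary human lung fibroblasts, MyoF multiplex system; chemical exposure 24 h; TIMP-1 by ELISA; positive fitting direction vs DMSO control.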

[4] = read-out: Interleukin-1 alpha (IL1a), IL1A (gene 3552); assay: BSK_BF4T_IL1a: BioMAP Diversity Plus: BF4T Assay for Interleukin-1 alpha (IL1a) Biomarker Activity (AID 2284264); conditions: primary human bronchial epithelial cells with fibroblasts
Summary of the method: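 ELISA read-out of IL-1α from bronchial epithelial cell/dermal fibroblast co-cultures 24 h after compound addition. Increases scored against DMSO negative control. Cytotoxicity monitored by sulforhodamine B staining of parallel cultures.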

KRT18 (gene 3875) = assay: BSK_BF4T_Keratin818: BioMAP Diversity Plus: BF4T Assay for Keratin 818 Biomarker Activity (AID 2284266); conditions: primary human bronchial epithelial cells with fibroblasts
Summary of the method: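 Keratin 8/18 levels quantified by ELISA after 24 h chemical treatment of bronchial epithelial cell/dermal fibroblast co-cultures, fitted in positive direction relative to DMSO. Parallel SRB staining tracks overt cytotoxicity.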

[5] = read-out: Matrix Metallopeptidase 1 (MMP1), MMP1 (gene 4312); assay: BSK_BF4T_MMP1: BioMAP Diversity Plus: BF4T Assay for Matrix Metallopeptidase 1 (MMP1) Biomarker Activity (AID 2284270); conditions: primary human bronchial epithelial cells with fibroblasts
Summary of the method: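 MMP-1 quantified by ELISA in primary human bronchial epithelial/dermal fibroblast co-cultures, 24 hours post-dosing, with DMSO as baseline; parallel sulforhodamine B staining (560 nm) tracks overt cytotoxicity.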

[6] = read-out: Matrix Metallopeptidase 3 (MMP3), MMP3 (gene 4314); assay: BSK_BF4T_MMP3: BioMAP Diversity Plus: BF4T Assay for Matrix Metallopeptidase 3 (MMP3) Biomarker Activity (AID 2284271); conditions: primary human bronchial epithelial cells with fibroblasts
Summary of the method: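 MMP-3 level read by ELISA after 24 h chemical exposure of bronchial epithelial cell/dermal fibroblast co-cultures, fitted upward relative to DMSO. Parallel cultures stained with 0.1% SRB after TCA fixation gauge overt cytotoxicity.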

[7] = read-out: Tissue plasminogen activator (tPA), PLAT (gene 5327); assay: BSK_BF4T_tPA: BioMAP Diversity Plus: BF4T Assay for Tissue plasminogen activator (tPA) Biomarker Activity (AID 2284272); conditions: primary human bronchial epithelial cells with fibroblasts
Summary of the method: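 tPA level quantified by ELISA at 24 h post-treatment in bronchial epithelial/dermal fibroblast co-cultures, gain of signal scored against DMSO baseline. Parallel cultures stained with 0.1% SRB (560 nm) to flag overt cytotoxicity.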

[8] = read-out: Plasminogen Activator Inhibitor-1 (PAI1), SERPINE1 (gene 5054); assay: BSK_BF4T_PAI1: BioMAP Diversity Plus: BF4T Assay for Plasminogen Activator Inhibitor-1 (PAI1) Biomarker Activity (AID 2284273); conditions: primary human bronchial epithelial cells with fibroblasts
Procedure: BSK_BF4T is a cell-based, multiplexed-readout assay that uses bronchial epithelial cells and dermal fibroblasts, a human vascular primary cell, with measurements taken at 24 hours after chemical dosing in a microplate: 96-well plate.BSK_BF4T_PAI1 is an assay component measured in the BSK_BF4T assay. It measures PAI-1 antibody related to regulation of gene expression using ELISA technology.Data from the assay component BSK_BF4T_PAI1 was analyzed at the endpoint, BSK_BF4T_PAI1, in the positive analysis fitting direction relative to DMSO as the negative control and baseline of activity. Using a type of binding reporter, gain or loss-of-signal activity can be used to understand protein changes. To generalize the intended target to other relatable targets, this assay endpoint is annotated to the 'cytokine' intended target family, where the subfamily is 'plasmogen activator inhibitor'.
The levels of cell surface (or secreted, indicated by the prefix "s") biomarker endpoints were measured by ELISA. Overt cytotoxicity to cells in confluent adherent cultures (all systems other than the BT system) was assessed by measuring total protein levels using sulforhodamine B (SRB) staining in parallel cultures at the time of biomarker measurements, indicated as SRB endpoints. For proliferation assays for adherent cell types, individual cell types are cultured at sub-confluence and relative cell numbers quantified by SRB staining at time points optimized for each system (48 h: 3C and CASM3C systems; 72 h: BT and HDF3CGF systems; 96 h: SAg system). SRB was performed by staining cells with 0.1% SRB after fixation with 10% TCA and reading wells at 560 nm.Viability and proliferation of PBMC (T cells) was quantified by Alamar Blue reduction for the SAg and BT systems. For PBMC viability (referred to as PBMC Cytotoxicity within the assay endpoint names), cells were plated (75,000/well in a 96-well plate) and then chemical samples added for 1 h before addition of activators, SEB and TSST-1 (20 ng/mL final concentration each). Cells were incubated for 90 h. Then, Alamar Blue (20 uL/well) (Invitrogen, Cat DAL1100) was added for 6 h, and the plates were read with a fluorescence microplate reader at 546/580 nm (excitation/emission). For PBMC proliferation, cells were plated and activated as above but incubated for only 16 h prior to addition of Alamar Blue. Plates were read after 6 h.

Measured: AC50

CC(C)(C)c1cccc(O)c1
inactive: Decorin, DCN (gene 1634) | [1] | [2] | [3]

CCCCCCCCCCCCS
inactive: [3]
active: Decorin, DCN (gene 1634) 3.97 µM | [1] 20 µM | [2] 5.81 µM

OCC(F)(OC(F)(F)C(F)(OC(F)(F)C(F)(F)C(F)(F)F)C(F)(F)F)C(F)(F)F (stereo not given)
active: [1] 2.54 µM and 3.33 µM | [7] 4.28 µM
inactive: [4] | Decorin, DCN (gene 1634) | KRT18 (gene 3875) | [2] | [3] | [5] | [6] | [7] | [8]

CCOC(=O)C=Cc1ccccc1
inactive: Decorin, DCN (gene 1634) | [1] | [2] | [3]

CC(=O)CCC=C(C)CCC=C(C)C
inactive: Decorin, DCN (gene 1634) | [1] | [2] | [3]

CCCCCCCC1CCCC1=O (stereo not given)
active: [1] 32.4 µM | [2] 32.4 µM
inactive: Decorin, DCN (gene 1634) | [3]

NC(=O)c1c(Cl)cccc1Cl
inactive: Decorin, DCN (gene 1634) | [1] | [2] | [3]

CC(C)Cc1ccc(C(C)C(=O)O)cc1 (stereo not given)
inactive: Decorin, DCN (gene 1634) | [1] | [2] | [3]

COc1ccccc1NC(=O)CC(C)=O
inactive: Decorin, DCN (gene 1634) | [1] | [2] | [3]

O=C1OC2(c3ccc(O)cc3Oc3cc(O)ccc32)c2ccccc21
inactive: Decorin, DCN (gene 1634) | [1] | [2] | [3]

CCOC(=O)CCCCCCCCC(=O)OCC
inactive: Decorin, DCN (gene 1634) | [1] | [2] | [3]

O=C(O)C(F)(F)OC(F)(F)C(F)(F)OC(F)(F)C(F)(F)C(F)(F)C(F)(F)F
inactive: [4] | Decorin, DCN (gene 1634) | KRT18 (gene 3875) | [1] | [2] | [5] | [7] | [8]
active: [3] 11.9 µM and 8.26 µM | [6] 12.9 µM and 17.8 µM

O=S(=O)(O)C(F)(F)C(F)(F)OC(F)(F)C(F)(F)F
inactive: [4] | Decorin, DCN (gene 1634) | KRT18 (gene 3875) | [1] | [2] | [3] | [5] | [6] | [7] | [8]
active: [6] 36.9 µM

O=C(O)C(F)(F)C(F)(F)C(F)(F)C(F)(F)C(F)(F)C(F)(F)C(F)(F)C(F)F
active: Decorin, DCN (gene 1634) 22.5 µM | [5] 51.9 µM | [7] 4.37 µM and 2.45 µM | [8] 2.94 µM and 2.8 µM
inactive: [4] | Decorin, DCN (gene 1634) | KRT18 (gene 3875) | [1] | [2] | [3] | [5] | [6]

CCCCCCCCCC(=O)OCC
inactive: Decorin, DCN (gene 1634) | [1] | [2] | [3]

CC(=O)OCC=C(C)CCC=C(C)CCC=C(C)C
inactive: Decorin, DCN (gene 1634) | [1] | [2] | [3]

O=S1(=O)CC(Cl)(Cl)C(Cl)(Cl)C1
inactive: Decorin, DCN (gene 1634)
active: [1] 2.14 µM | [2] 3.45 µM | [3] 3.94 µM

CC1(C)[C@H](C=C(Cl)Cl)[C@H]1C(=O)OCc1cccc(Oc2ccccc2)c1
inactive: Decorin, DCN (gene 1634) | [1] | [2] | [3]

CC=CC(=O)C1=C(C)C=CCC1(C)C
inactive: Decorin, DCN (gene 1634) | [1] | [2] | [3]

C=C(F)C(=O)OC(C(F)(F)F)C(F)(F)F
inactive: [4] | Decorin, DCN (gene 1634) | KRT18 (gene 3875) | [1] | [2] | [3] | [5] | [6] | [7] | [8]

Nc1ccc(N)c([N+](=O)[O-])c1
inactive: Decorin, DCN (gene 1634) | [1] | [2] | [3]

C=C1CC/C=C(\C)CC[C@@H]2[C@@H]1CC2(C)C
active: Decorin, DCN (gene 1634) 31 µM | [1] 28.8 µM | [2] 9.66 µM | [3] 34.6 µM

C=CC(=O)OCC(CO)(COC(=O)C=C)COC(=O)C=C
active: Decorin, DCN (gene 1634) 3.97 µM | [1] 0.642 µM | [3] 2.05 µM
inactive: [2]

CC1=CC(C)C(C=O)C(C)C1 (stereo not given) (tested in a mixture with another compound)
inactive: Decorin, DCN (gene 1634) | [1] | [2] | [3]

CC(=O)OC(C)(C)C1CC=C(C)CC1 (stereo not given)
inactive: Decorin, DCN (gene 1634) | [1] | [2] | [3]

CCC(=O)OCC=Cc1ccccc1
inactive: Decorin, DCN (gene 1634) | [1] | [2] | [3]

OCCN1CCOCC1
inactive: Decorin, DCN (gene 1634) | [1] | [2] | [3]

C=C(C)C(=O)OCCC(F)(F)C(F)(F)C(F)(F)C(F)(F)C(F)(F)C(F)(F)C(F)(F)C(F)(F)F
inactive: [4] | Decorin, DCN (gene 1634) | KRT18 (gene 3875) | [1] | [2] | [3] | [5] | [6] | [7] | [8]

c1ccc2c(c1)-c1ccc3ccc4cccc5cc-2c1c3c45
inactive: Decorin, DCN (gene 1634) | [1] | [3]
active: [2] 1.33 µM

c1ccc(Sc2ccccc2)cc1
active: Decorin, DCN (gene 1634) 36.5 µM | [1] 34.8 µM | [2] 30.8 µM | [3] 32.3 µM
